The structures appear in SMILES notation. Activity calls are given as the source filed them. The call rests on the fitted dose curve; in most records, active means well fitted curve in the direction sought with a large enough effect in the repeat runs; inconclusive means weak or mixed curves; inactive means flat fitted curve, though single readings scatter.

Here are results for 40 compounds from PubChem BioAssay (Tox21).
On the % scale 0 is the no-effect control and ±100 the full control effect.

The nature of this assay: qHTS assay to test for compound auto fluorescence at 460 nm (blue) in HepG2 cells (AID 720687). The note with it: autofluorescence 405/460 nm, 1 h; series mostly up to 91.3 µM. The text has this:
U.S. Tox21 Program National Center for Advancing Translational Sciences [NCATS] NIH Chemical Genomics Center [NCGC] U.S. Environmental Protection Agency [EPA] National Institutes of Environmental Health Sciences [NIEHS] National Toxicology Program [NTP] U.S. Food and Drug Administration [FDA] Tox21 Assay Overview: Compound auto fluorescence often interferes with screening of the compound library against various biological targets and signaling pathways. Some of these compounds may have fluorophoric properties. Such properties may interfere with the assay outputs resulting in false positives and/or negatives. To decrease such complications and ensure the compound activities are relevant in terms of biological response, the Tox21 10K compound library was screened for auto fluorescence. From the fluorophores used as reporter signals in our screening assays, the auto fluorescence equivalencies of compounds against three fluorophores have been evaluated: Triamterene, Fluorescein and Rose Bengal sodium for blue, green and red fluorescence, respectively. The fluorescence intensities were measured using Excitation/Emission wavelengths at 405/460nm, 485/535nm and 540/590nm for blue, green and red labels, respectively. This assay includes the blue fluorescence data.
Tox21 Assay Protocol Summary: 2,000 HepG2 cells in 5 uL of culture medium (MEM containing 10% FBS) per well were dispensed into black wall/clear bottom 1536-well plates using a Multidrop Combi Dispenser (ThermoFisher Scientific, Waltham, MA). The assay plates were incubated overnight at 37 C to allow cell attachment to the well bottom, followed by the transfer of 23 nL compound or DMSO vehicle by a pintool work station (Kalypsys , San Diego, CA). After the assay plates were incubated for 1 hr at 37 C and 5% CO2, fluorescence intensities in the assay plates were measured by an Envision (PerkinElmer, Shelton, CT) plate reader using three labels for measuring blue, green and red fluorescence at […] 460, 535 and 590 nm respectively.
Regarding `N=C(N)N1CCc2ccccc2C1`, the result was inactive.

As for `CC(=O)OC1CCC(C(C)(C)C)CC1` (stereo not given), the result was inactive. Consider `CCCCCCCCCCCCCC(=O)OCC`, for which the outcome was inactive. Consider `C=COCCCCO`, for which the call was inactive. Turning to `CCCCN=C(N)N=C(N)N`, the compound was called inactive. On the same count and under the same terms, for `CC(CC(=O)Cl)CC(C)(C)C` (stereo not given) the value was “inactive”; for `CCCC(=O)C(CC)Sc1ccoc1C` (stereo not given), “inactive”. For the compound `N#CC1(N)CCCCC1`, the outcome was inactive. On the same count and under the same terms, for `Cc1ccc(OC(=O)CC(C)C)cc1` the value was “inactive”. Regarding `C=CCCCCCCCCCCCCCC`, the fluorescence, % of fluorescent control was 0.001% [at 18.6 µM] (inactive).

Regarding `CCCCNCC`, the result was inactive. The same measure, in the same setting: next, `CC(C)(C)C(=O)CCc1ccc(Cl)cc1`: “inactive”; `CC(C)(C)c1ccc(N)cc1`: “inactive”; `CCCCN1C(=O)c2ccccc2C1=O`: “inactive”.

Turning to `CCOC(=O)c1ccc(N(C)C)cc1`, the compound was called inactive. The same measure, in the same setting: next, `CCCc1ccc(O)c(OC)c1`: “inactive”. On the same count and under the same terms, for `COc1ccc(Cl)cc1C` the value was “inactive”.

As for `CC(C)(C)C(=O)NCCCC(=O)O`, the compound was called inactive. Same read-out and setting: next, `Cc1ccccc1C#N`: “inactive”; `Cc1ccc(O)c(C(=O)c2ccccc2)c1`: “inactive”; `CCCCS`: “inactive”. On the same count and under the same terms, next, `Cc1nc2ccc(Cl)cc2[nH]1`: “inactive”; `CC(=O)Oc1ccc(C(C)=O)cc1`: “inactive”; `CCCCC(CC)CCC(CC(C)C)OS(=O)(=O)O` (stereo not given): “inactive”. Same read-out and setting: next, `CN1CCN(C(=O)C2CCCCC2)CC1`: “inactive”. For `C=CC(=O)OCC[N+](C)(C)C`, the compound was called inactive.

Consider `CC(C)(C)NCC(O)COc1cccc2c1CCC(=O)N2` (stereo not given), for which the fluorescence, % of fluorescent control is 0.113% [at 18.6 µM] (inactive). Take `O=c1[nH]c(=O)c2cn[nH]c2[nH]1`: the compound was classed as inactive.

Take `CC/C=C\CCOC(=O)c1ccccc1`: the outcome was inactive. Same read-out and setting: next, `N#Cc1ccccc1C#N`: “inactive”; `COC(=O)c1c(C)cc(O)c(C)c1O`: “inactive”; `COC(C)(C)CC(C)=O`: “inactive”.

Take `CCCC(C)C(O)CC` (stereo not given): the compound was classed as inactive. Consider `CCCCCCCCCCCCCCCCN(C)C`, for which the fluorescence, % of fluorescent control was -0.0699% [at 3.72 µM] (inactive). For `O=c1c(O)c(O)c1=O`, the outcome was inactive.

Consider `COc1cc2nc(N3CCN(C(=O)C4CCCO4)CC3)nc(N)c2cc1OC` (stereo not given), for which the result was inactive. Turning to `O=S(=O)(O)CC(O)CCl` (stereo not given), the result was inactive. As for `CCN1CCN(C(=O)N[C@@H](C(=O)N[C@@H]2C(=O)N3[C@@H]2SC(C)(C)[C@H]3C(=O)O)c2ccccc2)C(=O)C1=O`, the compound was classed as inactive.

As for `CCCOc1ccc(C(=O)OCCN(CC)CC)cc1N`, the compound was classed as inactive. Still for that read-out and setting: for `O=C(CCBr)N1CCN(C(=O)CCBr)CC1` the value was “inactive”.
